In the supplement of paper PMC10849652:
Targets with a hit are over-represented here; the source holds about 7,900 in all. About 0.6% of all pairs of compound and target were hits. Unmarked numbers belong to inactive results.

Columns and labels:
Assay in all cases: log2 fold change, soluble protein after heating vs DMSO (PISA); higher = thermal stabilisation; K562 cells, 10 uM, 30 min; active = over 0.2 and 3.5 SD of the protein, either way, in both replicates (recomputed)
[1] = compound: CS(=O)(=O)c1ccc(-c2cnc(N)c(C(=O)Nc3ccccc3)n2)cc1
Outline: (§1)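 Soluble protein was defined as the supernatant after 21,000xg for 90 min. It came from K562 cells at 2×10^6 cells/mL given 10 μM compound for 30 min, heated in aliquots for 3 min across 48°C-58°C, pooled, and extracted in PBS with 0.5% NP-40 at 4°C, and was quantified by TMTpro 16plex LC-MS/MS with equalised channel sums. Thermal stability against control samples, from duplicates, is reported as log2 fold change.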

crizotinib = compound: C[C@@H](Oc1cc(-c2cnn(C3CCNCC3)c2)cnc1N)c1c(Cl)ccc(F)c1Cl [crizotinib]
Outline: as §1

[2] = compound: C[C@@H]1COCCN1C2=NC(=NC(=C2)C3(CC3)S(=O)(=O)C)C4=C5C=CNC5=CC=C4
Outline: as §1

[3] = compound: C[C@H](C1=CC=C(C=C1)C(=O)NC2=C3C=CNC3=NC=C2)N
Outline: as §1

duvelisib = compound: C[C@H](Nc1ncnc2nc[nH]c12)c1cc2cccc(Cl)c2c(=O)n1-c1ccccc1 [duvelisib]
Outline: as §1

gandotinib = compound: Cc1cc(Nc2cc(CN3CCOCC3)c3nc(C)c(Cc4ccc(Cl)cc4F)n3n2)n[nH]1 [gandotinib]
Outline: as §1

tozasertib = compound: Cc1cc(Nc2cc(N3CCN(C)CC3)nc(Sc3ccc(NC(=O)C4CC4)cc3)n2)n[nH]1 [tozasertib]
Outline: as §1

[4] = compound: Cc1cc(SCc2sc(-c3ccc(C(F)(F)F)cc3)nc2C)ccc1OCC(=O)O
Outline: as §1

doramapimod = compound: Cc1ccc(-n2nc(C(C)(C)C)cc2NC(=O)Nc2ccc(OCCN3CCOCC3)c3ccccc23)cc1 [doramapimod]
Outline: as §1

ispinesib = compound: Cc1ccc(C(=O)N(CCCN)[C@@H](c2nc3cc(Cl)ccc3c(=O)n2Cc2ccccc2)C(C)C)cc1 [ispinesib]
Outline: as §1

bafetinib = compound: Cc1ccc(NC(=O)c2ccc(CN3CC[C@H](N(C)C)C3)c(C(F)(F)F)c2)cc1Nc1nccc(-c2cncnc2)n1 [bafetinib]
Outline: as §1

[5] = compound: Cc1cccc(CC(=O)N2CCc3c2ccc(-c2cn(C)c4ncnc(N)c24)c3F)n1
Outline: as §1

nilotinib = compound: Cc1cn(-c2cc(NC(=O)c3ccc(C)c(Nc4nccc(-c5cccnc5)n4)c3)cc(C(F)(F)F)c2)cn1 [nilotinib]
Outline: as §1

[6] = compound: Cc1nc(Nc2n[nH]c3c2CN(C(=O)N[C@H](CN(C)C)c2ccccc2)C3(C)C)c2sccc2n1
Outline: as §1

dasatinib = compound: Cc1nc(Nc2ncc(C(=O)Nc3c(C)cccc3Cl)s2)cc(N2CCN(CCO)CC2)n1 [dasatinib]
Outline: as §1

[7] = compound: Cc1ncc(-c2ccnc(Nc3ccc(S(C)(=O)=O)cc3)n2)n1C(C)C
Outline: as §1

[8] = compound: Cn1cc(-c2ccc3c(c2)CCN3C(=O)Cc2cccc(C(F)(F)F)c2)c2c(N)ncnc21
Outline: as §1

[9] = compound: Cn1cc(-c2ccc3nnc(C(F)(F)c4ccc5ncccc5c4)n3n2)cn1
Outline: as §1

tipifarnib = compound: Cn1cncc1[C@@](N)(c1ccc(Cl)cc1)c1ccc2c(c1)c(-c1cccc(Cl)c1)cc(=O)n2C [tipifarnib]
Outline: as §1

mubritinib = compound: FC(F)(F)c1ccc(/C=C/c2nc(COc3ccc(CCCCn4ccnn4)cc3)co2)cc1 [mubritinib]
Outline: as §1

Sequence of UniProt Q9Y6H3 (Q9Y6H3 whole entry, looked up): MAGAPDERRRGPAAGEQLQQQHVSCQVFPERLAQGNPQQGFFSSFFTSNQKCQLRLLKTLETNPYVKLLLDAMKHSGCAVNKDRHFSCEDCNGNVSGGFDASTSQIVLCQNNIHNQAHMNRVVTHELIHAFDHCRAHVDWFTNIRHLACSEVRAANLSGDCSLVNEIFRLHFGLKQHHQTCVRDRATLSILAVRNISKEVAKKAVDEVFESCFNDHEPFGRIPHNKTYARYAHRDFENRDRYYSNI
Sequence of UniProt O43861 (O43861 whole entry, looked up): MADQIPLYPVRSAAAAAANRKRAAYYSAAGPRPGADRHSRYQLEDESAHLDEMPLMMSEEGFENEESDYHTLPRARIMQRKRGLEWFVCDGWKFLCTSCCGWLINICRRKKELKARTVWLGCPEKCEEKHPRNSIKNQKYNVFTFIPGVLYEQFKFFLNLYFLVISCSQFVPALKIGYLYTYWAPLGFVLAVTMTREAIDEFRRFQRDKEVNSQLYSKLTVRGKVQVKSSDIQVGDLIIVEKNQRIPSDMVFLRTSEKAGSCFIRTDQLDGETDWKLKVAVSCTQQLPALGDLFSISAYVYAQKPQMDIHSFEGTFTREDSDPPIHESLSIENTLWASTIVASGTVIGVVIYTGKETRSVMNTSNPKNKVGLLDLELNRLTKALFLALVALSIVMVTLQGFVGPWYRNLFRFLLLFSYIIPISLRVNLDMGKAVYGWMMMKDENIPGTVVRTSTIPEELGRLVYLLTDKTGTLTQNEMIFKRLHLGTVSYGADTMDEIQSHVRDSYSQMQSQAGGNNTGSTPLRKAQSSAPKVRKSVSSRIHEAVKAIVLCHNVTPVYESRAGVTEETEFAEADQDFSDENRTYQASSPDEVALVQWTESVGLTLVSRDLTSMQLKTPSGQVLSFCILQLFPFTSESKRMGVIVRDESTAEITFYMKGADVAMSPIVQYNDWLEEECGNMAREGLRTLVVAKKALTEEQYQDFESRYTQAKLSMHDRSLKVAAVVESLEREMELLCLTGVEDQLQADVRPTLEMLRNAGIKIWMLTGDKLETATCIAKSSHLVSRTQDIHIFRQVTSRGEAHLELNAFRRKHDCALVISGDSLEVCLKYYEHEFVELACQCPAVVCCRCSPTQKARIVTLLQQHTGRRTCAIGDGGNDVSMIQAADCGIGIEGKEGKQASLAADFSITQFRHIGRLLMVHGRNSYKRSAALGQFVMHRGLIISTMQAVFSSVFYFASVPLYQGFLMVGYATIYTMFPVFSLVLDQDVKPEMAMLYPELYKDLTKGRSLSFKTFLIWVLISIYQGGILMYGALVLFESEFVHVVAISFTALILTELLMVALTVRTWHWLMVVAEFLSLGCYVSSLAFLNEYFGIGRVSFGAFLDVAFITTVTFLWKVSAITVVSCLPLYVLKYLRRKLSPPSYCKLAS
Sequence of UniProt P56385 (P56385 whole entry, looked up): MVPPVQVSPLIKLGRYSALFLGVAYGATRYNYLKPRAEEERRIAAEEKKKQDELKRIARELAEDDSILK
Sequence of UniProt Q9Y4P1 (Q9Y4P1 whole entry, looked up): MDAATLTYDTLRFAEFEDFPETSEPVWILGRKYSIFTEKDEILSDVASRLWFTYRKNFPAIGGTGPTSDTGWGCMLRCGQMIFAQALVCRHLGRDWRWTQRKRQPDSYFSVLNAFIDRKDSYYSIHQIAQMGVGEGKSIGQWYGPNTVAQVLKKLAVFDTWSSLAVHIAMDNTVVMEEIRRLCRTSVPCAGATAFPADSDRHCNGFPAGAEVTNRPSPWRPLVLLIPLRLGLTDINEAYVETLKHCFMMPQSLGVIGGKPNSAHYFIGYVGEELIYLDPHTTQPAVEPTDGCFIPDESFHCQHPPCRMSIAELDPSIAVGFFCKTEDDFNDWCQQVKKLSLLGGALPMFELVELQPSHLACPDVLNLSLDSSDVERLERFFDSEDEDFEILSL
Sequence of UniProt Q8N6H7 (Q8N6H7 whole entry, looked up): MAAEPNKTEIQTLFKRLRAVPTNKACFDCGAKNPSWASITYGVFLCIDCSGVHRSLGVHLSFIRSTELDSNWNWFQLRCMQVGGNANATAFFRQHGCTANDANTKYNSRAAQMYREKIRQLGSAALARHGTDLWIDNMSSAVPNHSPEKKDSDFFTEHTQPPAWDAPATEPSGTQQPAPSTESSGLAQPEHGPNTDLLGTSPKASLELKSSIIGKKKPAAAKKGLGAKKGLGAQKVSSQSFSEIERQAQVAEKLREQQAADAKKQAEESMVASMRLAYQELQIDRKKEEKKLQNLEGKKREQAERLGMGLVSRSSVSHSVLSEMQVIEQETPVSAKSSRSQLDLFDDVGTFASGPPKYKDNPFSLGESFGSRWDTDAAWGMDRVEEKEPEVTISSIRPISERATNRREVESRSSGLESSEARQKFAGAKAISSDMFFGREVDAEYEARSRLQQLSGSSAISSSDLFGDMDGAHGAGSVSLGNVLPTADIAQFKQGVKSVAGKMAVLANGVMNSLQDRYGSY
Sequence of UniProt P11766 (P11766 whole entry, looked up): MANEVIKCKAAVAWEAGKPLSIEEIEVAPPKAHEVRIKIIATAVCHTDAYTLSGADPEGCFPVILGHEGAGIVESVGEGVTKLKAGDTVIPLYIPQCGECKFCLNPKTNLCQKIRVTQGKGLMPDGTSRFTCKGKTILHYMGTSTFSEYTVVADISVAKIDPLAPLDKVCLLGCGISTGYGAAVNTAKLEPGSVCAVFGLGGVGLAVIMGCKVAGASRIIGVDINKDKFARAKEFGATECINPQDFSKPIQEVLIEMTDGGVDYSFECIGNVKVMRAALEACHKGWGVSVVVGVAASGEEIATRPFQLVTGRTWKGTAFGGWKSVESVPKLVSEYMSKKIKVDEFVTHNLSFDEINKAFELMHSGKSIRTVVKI
Sequence of UniProt Q92685 (Q92685 whole entry, looked up): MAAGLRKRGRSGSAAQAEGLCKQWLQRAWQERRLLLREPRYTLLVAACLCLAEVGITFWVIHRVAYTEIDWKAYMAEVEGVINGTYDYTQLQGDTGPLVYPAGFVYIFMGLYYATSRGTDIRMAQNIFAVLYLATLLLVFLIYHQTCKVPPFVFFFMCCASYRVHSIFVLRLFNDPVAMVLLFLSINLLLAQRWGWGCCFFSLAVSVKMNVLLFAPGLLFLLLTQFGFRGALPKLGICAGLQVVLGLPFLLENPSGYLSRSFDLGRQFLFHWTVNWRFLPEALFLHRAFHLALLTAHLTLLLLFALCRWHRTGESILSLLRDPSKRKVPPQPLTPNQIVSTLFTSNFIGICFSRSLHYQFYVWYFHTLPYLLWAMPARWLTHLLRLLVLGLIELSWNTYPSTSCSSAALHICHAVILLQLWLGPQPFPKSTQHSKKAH
Sequence of UniProt Q9BX63 (Q9BX63 whole entry, looked up): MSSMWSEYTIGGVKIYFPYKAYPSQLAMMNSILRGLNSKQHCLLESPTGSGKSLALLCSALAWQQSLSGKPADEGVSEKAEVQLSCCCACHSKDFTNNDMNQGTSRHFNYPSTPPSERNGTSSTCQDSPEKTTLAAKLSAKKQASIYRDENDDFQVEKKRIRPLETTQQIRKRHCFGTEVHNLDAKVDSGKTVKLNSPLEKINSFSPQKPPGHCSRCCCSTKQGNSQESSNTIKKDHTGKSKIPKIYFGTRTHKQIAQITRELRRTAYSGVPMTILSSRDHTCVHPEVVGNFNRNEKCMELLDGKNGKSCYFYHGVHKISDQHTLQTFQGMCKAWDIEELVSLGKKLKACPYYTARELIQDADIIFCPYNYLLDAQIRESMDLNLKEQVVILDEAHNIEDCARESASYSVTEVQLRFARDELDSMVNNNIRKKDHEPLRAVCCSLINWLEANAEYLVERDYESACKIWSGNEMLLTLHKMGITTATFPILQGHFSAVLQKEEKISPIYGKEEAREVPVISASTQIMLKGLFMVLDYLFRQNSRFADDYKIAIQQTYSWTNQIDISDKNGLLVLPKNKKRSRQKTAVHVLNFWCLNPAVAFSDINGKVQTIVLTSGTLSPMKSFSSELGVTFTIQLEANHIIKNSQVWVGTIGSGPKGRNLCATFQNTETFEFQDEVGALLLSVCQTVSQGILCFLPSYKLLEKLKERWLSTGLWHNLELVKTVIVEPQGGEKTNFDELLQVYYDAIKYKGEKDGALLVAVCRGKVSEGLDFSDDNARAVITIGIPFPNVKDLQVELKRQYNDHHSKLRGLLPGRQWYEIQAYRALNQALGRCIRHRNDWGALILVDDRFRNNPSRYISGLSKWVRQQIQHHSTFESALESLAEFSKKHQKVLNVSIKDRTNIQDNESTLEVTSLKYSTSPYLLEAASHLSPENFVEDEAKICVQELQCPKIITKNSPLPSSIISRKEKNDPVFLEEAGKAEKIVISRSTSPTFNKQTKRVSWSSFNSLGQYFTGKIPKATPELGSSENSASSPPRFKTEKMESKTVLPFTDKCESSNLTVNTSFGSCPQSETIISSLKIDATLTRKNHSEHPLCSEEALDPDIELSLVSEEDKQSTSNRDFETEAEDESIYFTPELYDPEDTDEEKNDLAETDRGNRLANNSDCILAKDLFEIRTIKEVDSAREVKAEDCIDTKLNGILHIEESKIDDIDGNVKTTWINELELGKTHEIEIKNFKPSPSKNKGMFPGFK
Sequence of UniProt P36405 (P36405 whole entry, looked up): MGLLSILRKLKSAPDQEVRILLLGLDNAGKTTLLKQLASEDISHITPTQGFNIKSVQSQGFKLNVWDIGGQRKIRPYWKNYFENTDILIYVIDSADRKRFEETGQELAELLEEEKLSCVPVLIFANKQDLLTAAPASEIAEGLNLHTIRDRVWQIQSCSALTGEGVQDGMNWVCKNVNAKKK
Sequence of UniProt P53680 (P53680 whole entry, looked up): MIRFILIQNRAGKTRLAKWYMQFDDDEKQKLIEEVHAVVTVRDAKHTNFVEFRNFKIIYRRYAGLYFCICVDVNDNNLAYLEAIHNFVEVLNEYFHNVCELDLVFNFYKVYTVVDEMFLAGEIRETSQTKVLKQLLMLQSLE

Target	log2 fold change [1]	log2 fold change (crizotinib)	log2 fold change [2]	log2 fold change [3]	log2 fold change (duvelisib)	log2 fold change (gandotinib)	log2 fold change (tozasertib)	log2 fold change [4]	log2 fold change (doramapimod)	log2 fold change (ispinesib)	log2 fold change (bafetinib)	log2 fold change [5]	log2 fold change (nilotinib)	log2 fold change [6]	log2 fold change (dasatinib)	log2 fold change [7]	log2 fold change [8]	log2 fold change [9]	log2 fold change (tipifarnib)	log2 fold change (mubritinib)
ATP5ME (UniProt P56385)	-0.016	0.101	0.102	-0.046	0	0.001	0.008	-0.016	0.033	0.078	-0.071	-0.051	0.022	0.008	0.084	-0.046	0.001	0.103	-0.031	0.023
ATP23 (UniProt Q9Y6H3)	-0.002	-0.116	0.044	0.072	-0.124	-0.128	0.002	0.046	-0.051	-0.188	-0.1	-0.015	-0.092	0.067	0.041	-0.011	-0.097	0.023	0.081	0.033
ATP2A3 isoform 2 (UniProt Q93084)	-0.003	0.084	-0.048	-0.022	0.025	-0.068	-0.036	-0.025	-0.023	-0.091	-0.063	-0.001	-0.057	-0.064	-0.005	0.058	-0.014	0.076	0.025	-0.044
AP2S1 (UniProt P53680)	-0.022	-0.106	0.453	-0.151	0.04	-0.046	-0.054	0.046	0.031	0.077	0.023	-0.01	-0.019	-0.009	-0.011	-0.082	-0.057	0.004	-0.04	-0.001
ATP9B (UniProt O43861)	0.281	-0.033	-0.066	-0.098	0.029	-0.053	0.004	0	0.015	-0.208	-0.042	-0.042	-0.147	-0.149	-0.067	0.038	0.037	-0.096	0.121	0.069
B4GALT1 (UniProt P15291)	-0.007	-0.479 (active)	-0.031	-0.124	0.035	0.161	0.014	0.049	0.071	-0.066	-0.062	0.009	0.066	-0.025	-0.083	0.021	-0.005	0.04	0.153	0.029
ARFGEF1 (UniProt Q9Y6D6)	0.03	-0.135	0.022	0.052	0.021	-0.014	0.049	0.004	0.067	-0.024	0.052	0.006	-0.024	0.014	-0.026	0.008	0.005	0.047	0.009	-0.021
BECN1 (UniProt Q14457)	0.141	-0.126	0.043	0.093	0.283 (active)	0.138	0.034	-0.066	-0.004	-0.019	0.063	-0.032	0.032	-0.025	-0.072	0.076	-0.015	-0.038	-0.003	0.023
ALG3 (UniProt Q92685)	-0.067	0.087	0.001	-0.077	0.057	-0.107	-0.019	0.049	0.006	-0.086	-0.047	0.075	0.002	0.021	0.031	0.017	-0.065	0.013	-0.062	0.006
ARL3 (UniProt P36405)	0.029	0.041	0.019	-0.017	0.08	0.025	0.033	-0.012	-0.003	0.063	-0.024	-0.029	0.011	0.006	0.001	-0.003	0.022	-0.018	-0.034	0.029
BRIP1 (UniProt Q9BX63)	0.13	0.019	0.151	-0.005	0.042	-0.035	0.183	0.009	-0.088	0.018	-0.135	-0.011	-0.069	0.036	-0.09	-0.071	0.02	-0.197	-0.101	
ADH5 (UniProt P11766)	-0.021	0.033	0.032	-0.033	-0.002	-0.014	-0.003	-0.031	-0.033	-0.003	-0.009	0.006	-0.013	0.023	0.036	0.013	0.021	-0.006	-0.029	0.028
ARFGAP2 (UniProt Q8N6H7)	-0.04	0.042	0.062	0.007	0.033	-0.101	0.026	0.066	-0.009	0.039	-0.006	-0.008	-0.045	-0.063	-0.096	0.035	-0.024	-0.024	-0.059	0.041
ACAD9 (UniProt Q9H845)	0.01	0.035	0.021	-0.061	0.048	-0.03	-0.016	-0.052	-0.002	0.059	-0.061	-0.022	0	0.021	0.125	-0.023	0.047	0.014	0.055	0.067
ATG4B isoform 2 (UniProt Q9Y4P1)	0.078	-0.361	0.056	-0.004	-0.024	-0.12	-0.286	0.184	0.003	-0.277	0.004	0.073	-0.061	-0.035	-0.242	-0.041	0.022	0.13	-0.402	0.073
BCAP29 isoform 2 (UniProt Q9UHQ4)	-0.015	-0.028	0.061	-0.005	-0.006	0.037	-0.019	-0.079	-0.024	-0.245 (active)	-0.159	-0.027	-0.002	0.035	0.154	-0.018	0	0.04	0.058	0.02
